Consider twelve compounds from PubChem BioAssay (EPA / NIEHS).

Structures are written as SMILES. Records with an inconclusive call do not appear. The source made the active and inactive calls. The calls were made as follows, unless noted: active = hit-call score of the fitted dose curve at least 0.9, where 1 is the maximum; inconclusive = response in the unintended direction; inactive = score below 0.9.

Test [1] addresses Retinoic acid receptor alpha (Homo sapiens) (UniProt P10276). As to the kind of experiment: ATG_DR5_RAR_CIS: Attagene CIS-FACTORIAL HepG2 Assay for human Retinoic Acid Receptor Alpha (RARE), DR5 submotif (AID 2282934; active = hit-call score of the fitted dose curve at least 0.9, where 1 is the maximum; inactive = score below 0.9). The settings on record: HepG2 Attagene cis-factorial RARE DR5 reporter, mRNA; actives raise or lower the signal. A digest of the protocol: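 Transfected HepG2 reporter cells are exposed to chemicals for 24 h. Then RNA is extracted and the DR5 element reporter transcript is measured by RT-PCR and capillary electrophoresis, with bidirectional curve fitting relative to DMSO.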

The target in test [2] is Oxysterols receptor LXR-alpha (Homo sapiens) (UniProt Q13133). Description: ATG_LXRa_TRANS: Attagene TRANS-FACTORIAL HepG2 Assay for human Liver X Receptor alpha (LXRa) (AID 2282980). The settings on record: HepG2 Attagene TRANS reporter, LXRa transactivation. A digest of the protocol:
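Transfect HepG2 with GAL4-UAS multiplex reporter constructs (TRANS format, chimeric receptor-GAL4); treat 24 h; extract RNA, reverse-transcribe, PCR-amplify, FAM-label, HpaI-digest; resolve fragments by capillary electrophoresis. Upward response vs DMSO.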

Test [3] has as its target Oxysterols receptor LXR-beta (Homo sapiens) (UniProt P55055). As to the kind of experiment: ATG_LXRb_TRANS: Attagene TRANS-FACTORIAL HepG2 Assay for human Liver X Receptor beta (LXRb) (AID 2282981). The settings on record: HepG2 Attagene TRANS GAL4-LXRb reporter, mRNA. In outline: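 Liver-derived HepG2 cells transfected with Gal4-responsive reporters were dosed for 24 h. Activation was scored as rise in reporter mRNA, by RT-PCR and capillary electrophoresis, above DMSO baseline.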

For test [4], the target named is Nuclear receptor subfamily 4 group A member 2 (Homo sapiens) (UniProt P43354). Description: ATG_NURR1_TRANS: Attagene TRANS-FACTORIAL HepG2 Assay for human Nuclear Receptor Related Protein 1 (NURR1) (AID 2282985). The settings on record: HepG2 Attagene TRANS reporter, mRNA readout. In outline: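 Chimeric NR-Gal4 proteins were expressed in human HepG2 cells bearing GAL4-UAS reporter units, and induced reporter mRNA was quantified 24 h post-dosing by RT-PCR and capillary electrophoresis.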

Test [5] concerns the target human Peroxisome Proliferator-activated Receptor alpha (PPARa), PPARA (gene 5465) (UniProt Q07869). Description: ATG_PPARa_TRANS: Attagene TRANS-FACTORIAL HepG2 Assay for human Peroxisome Proliferator-activated Receptor alpha (PPARa) (AID 2283001). A digest of the protocol:
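Exposure: 24 h, transiently transfected HepG2 cells. Endpoint: GAL4-UAS reporter mRNA, RT-PCR with capillary electrophoresis fluorescence. Baseline: DMSO; increases fitted.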

The target in test [6] is human RAR-related Orphan Receptor beta (RORb), RORB (gene 6096) (UniProt Q92753). As to the kind of experiment: ATG_RORb_TRANS: Attagene TRANS-FACTORIAL HepG2 Assay for human RAR-related Orphan Receptor beta (RORb) (AID 2283010). In outline: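 Multiplexed transcription-factor reporter assay: HepG2 cells transiently carrying NR-Gal4/GAL4-UAS constructs, 24 h treatment, mRNA quantified by RT-PCR plus capillary electrophoresis fluorescence; activity scored as induction over DMSO.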

The target of test [7] is human RAR-related Orphan Receptor gamma (RORg), RORC (gene 6097) (UniProt P51449). As to the kind of experiment: ATG_RORg_TRANS: Attagene TRANS-FACTORIAL HepG2 Assay for human RAR-related Orphan Receptor gamma (RORg) (AID 2283011). In outline:
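First, HepG2 liver cells were transfected with GAL4-UAS-driven reporter constructs and the RORg-Gal4 fusion. Next, they were treated with chemical for 24 h. Finally, reporter mRNA was quantified by RT-PCR and capillary electrophoresis, with upward activity fitted against DMSO.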

Test [8] addresses human Vitamin D Receptor (VDR), VDR (gene 7421) (UniProt P11473). As to the kind of experiment: ATG_VDR_TRANS: Attagene TRANS-FACTORIAL HepG2 Assay for human Vitamin D Receptor (VDR) (AID 2283022). A digest of the protocol:
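Steps: transfect HepG2 with GAL4-UAS-driven reporter constructs; dose compounds 24 h; isolate RNA, reverse-transcribe, PCR-amplify with 6-FAM-labelled primer extension and HpaI digestion; quantify fragments by capillary electrophoresis relative to DMSO.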

A short description of test [9]: ATG_XTT_Cytotoxicity: Cytotoxicity Assessment in the Attagene TRANS-FACTORIAL HepG2 Assay (AID 2283584). A digest of the protocol: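 Cells: human HepG2, transiently transfected with MRTU reporter constructs. Exposure 24 h. Readout: XTT, cell number. Baseline/neg ctrl DMSO; loss-of-signal scored.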
A short description of test [10]: ATG_GAL4_TRANS: Attagene TRANS-FACTORIAL HepG2 Assay for GAL4 (Internal Marker) (AID 2282976). The settings on record: HepG2 Attagene TRANS GAL4 internal marker reporter. A digest of the protocol: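 First, HepG2 cells were transfected with reporter units under GAL4-UAS control. Next, they were treated with chemical for 24 h. Finally, RNA was reverse-transcribed, PCR-amplified, FAM-labelled and resolved by capillary electrophoresis, with induction scored against DMSO.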

Test [11] deals with Hepatocyte nuclear factor 4-alpha (Homo sapiens) (UniProt P41235). Description: ATG_HNF4a_TRANS: Attagene TRANS-FACTORIAL HepG2 Assay for human Hepatocyte Nuclear Factor 4 alpha (HNF4a) (AID 2282982). The settings on record: HepG2 HNF4a transactivation reporter, mRNA readout. In outline:
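Using HepG2 liver cells transfected with GAL4-UAS reporter units, chemical-induced mRNA increases were assessed after 24 hours. Fluorescent RT-PCR fragments were separated by capillary electrophoresis and compared with DMSO negative controls.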

For test [12], the target named is human Peroxisome Proliferator-activated Receptor delta (PPARd), PPARD (gene 5467) (UniProt Q03181). As to the kind of experiment: ATG_PPARd_TRANS: Attagene TRANS-FACTORIAL HepG2 Assay for human Peroxisome Proliferator-activated Receptor delta (PPARd) (AID 2283002). A digest of the protocol: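 Measured quantity: GAL4-UAS reporter transcript induction in HepG2 after 24 h chemical dosing, with NR-Gal4 chimeras supplied by transient transfection. Detection by RT-PCR and capillary electrophoresis; upward fit against DMSO.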

Test [13] in a line: CCTE_Harrill_HTTr_Viability_MCF7: CCTE's 6-hour Cell Viability Assessment for the High-Throughput Transcriptomics (HTTr) Platform, in MCF-7 cells cultured in DMEM + 10% fetal bovine serum, Harrill Lab (AID 2284010; active = hit-call score of the fitted dose curve at least 0.9, where 1 is the maximum; inactive = score below 0.9). A digest of the protocol:
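Eight-point concentration series, six-hour exposure. Propidium iodide exclusion imaged to assess membrane integrity as a cytotoxicity readout; bidirectional fitting was done with DMSO as negative control and activity baseline.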

Test [14] has as its target Nuclear receptor subfamily 1 group I member 3 (Homo sapiens) (UniProt Q14994). As to the kind of experiment: ATG_CAR_TRANS: Attagene TRANS-FACTORIAL HepG2 Assay for human Constitutive Androstane Receptor (CAR) (AID 2282969).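 Also: activators raise reporter mRNA above DMSO so AC50 marks induction.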 The settings on record: HepG2 Attagene TRANS-FACTORIAL CAR reporter. In outline: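 Steps: transient transfection of HepG2 with multiple GAL4-UAS reporter units; 24 h compound incubation; RNA isolation, RT-PCR, 6-FAM primer extension, HpaI digest; capillary electrophoresis. Gain-of-signal relative to DMSO negative control.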

The target of test [15] is Nuclear receptor subfamily 1 group I member 2 (Homo sapiens) (UniProt O75469). Description: ATG_PXR_TRANS: Attagene TRANS-FACTORIAL HepG2 Assay for human Pregnane X Receptor (PXR) (AID 2283008). In outline:
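Transient HepG2 transfectants carrying multiplexed reporter transcription units; PXR activity read through a Gal4 chimera. 24 h exposure. RT-PCR/CE fluorescence; upward curve fit referenced to DMSO.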

Test [16] is described as follows: TOX21_p53_BLA_p2_viability: Viability Assessment in the Tox21 HCT-116 p53 Agonism Beta-lactamase Assay, Phase 2 (AID 2283591).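 Also: compound exposure lasted 16 h at 37 °C; actives lower the ATP signal meaning cytotoxicity.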 In outline: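 HCT-116 p53-bla cells (4000/well) rested 5 h at 37C, then received compounds in DMSO (217-fold dilution) for 16 h at 37C, 5% CO2. After the CCF4 read, CellTiter-Glo was added; ATP luminescence was read after 30 min at room temperature.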

Test [17] in a line: TOX21_p53_BLA_p3_viability: Viability Assessment in the Tox21 HCT-116 p53 Agonism Beta-lactamase Assay, Phase 3 (AID 2283593).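 Also: cells exposed to compound for 16 h before reading.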 A digest of the protocol: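 HCT-116 cells (4000/well) rested 5 h at 37C, then got DMSO compounds by pin tool (217-fold dilution) for 16 h at 37C, 5% CO2. After the bla read, CellTiter-Glo was added and luminescence read at 30 min, room temperature.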

Test [18] has as its target Cellular tumor antigen p53 (Homo sapiens) (UniProt P04637). Description: TOX21_p53_BLA_p3_ratio: Tox21 HCT-116 p53 Agonism Beta-lactamase Assay, Ratio, Phase 3 (AID 2283596). A digest of the protocol:
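Cells were seeded at 4000/well, rested 5 h at 37C, then dosed with DMSO compound solutions (217-fold dilution) for 16 h. CCF4-AM substrate was loaded for 2 h at room temperature, and the 460/530 nm emission ratio was fitted for gain of signal versus DMSO.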

Test [19] is described as follows: TOX21_p53_BLA_p4_viability: Viability Assessment in the Tox21 HCT-116 p53 Agonism Beta-lactamase Assay, Phase 4 (AID 2283597).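 Also: hits lower the luminescence signal meaning cytotoxicity.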 A digest of the protocol: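 Readout: ATP luminescence (CellTiter-Glo), measured 30 min after reagent addition at RT. The reagent followed a 2 h CCF4-AM incubation, and the cells had been exposed to compound for 16 h at 37C.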
For test [20], the target named is Bile acid receptor (Homo sapiens) (UniProt Q96RI1). As to the kind of experiment: ATG_IR1_CIS: Attagene CIS-FACTORIAL HepG2 Assay for human Nuclear Receptor Subfamily 1 Group H Member 4 (NR1H4), IR1 submotif (AID 2282946; active = hit-call score of the fitted dose curve at least 0.9, where 1 is the maximum; inactive = score below 0.9). The settings on record: IR1 reporter transcription, actives raise or lower the signal. A digest of the protocol:
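Readout: reporter transcript levels by RT-PCR with fluorescent capillary electrophoresis, from HepG2 cells transiently transfected with multiplexed cis-regulated reporters and dosed 24 h. Gain- or loss-of-signal fitted versus DMSO negative control.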

human RAR-related Orphan Receptor beta (RORb), RORB (gene 6096), sequence (Q92753 whole entry, looked up, the tested form may be a part): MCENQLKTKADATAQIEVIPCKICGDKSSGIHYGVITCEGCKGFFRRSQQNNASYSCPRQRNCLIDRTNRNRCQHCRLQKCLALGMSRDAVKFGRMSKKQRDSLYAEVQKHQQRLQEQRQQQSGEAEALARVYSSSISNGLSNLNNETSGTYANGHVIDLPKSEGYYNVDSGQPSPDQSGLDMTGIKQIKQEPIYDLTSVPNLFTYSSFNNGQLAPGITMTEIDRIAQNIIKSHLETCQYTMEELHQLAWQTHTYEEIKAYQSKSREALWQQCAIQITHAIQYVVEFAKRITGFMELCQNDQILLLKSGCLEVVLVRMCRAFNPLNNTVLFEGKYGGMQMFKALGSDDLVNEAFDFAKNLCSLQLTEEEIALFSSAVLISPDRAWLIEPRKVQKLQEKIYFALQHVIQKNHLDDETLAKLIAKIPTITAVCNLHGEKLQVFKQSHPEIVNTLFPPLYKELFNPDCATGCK
Oxysterols receptor LXR-alpha (Homo sapiens), sequence (Q13133 whole entry, looked up, the tested form may be a part): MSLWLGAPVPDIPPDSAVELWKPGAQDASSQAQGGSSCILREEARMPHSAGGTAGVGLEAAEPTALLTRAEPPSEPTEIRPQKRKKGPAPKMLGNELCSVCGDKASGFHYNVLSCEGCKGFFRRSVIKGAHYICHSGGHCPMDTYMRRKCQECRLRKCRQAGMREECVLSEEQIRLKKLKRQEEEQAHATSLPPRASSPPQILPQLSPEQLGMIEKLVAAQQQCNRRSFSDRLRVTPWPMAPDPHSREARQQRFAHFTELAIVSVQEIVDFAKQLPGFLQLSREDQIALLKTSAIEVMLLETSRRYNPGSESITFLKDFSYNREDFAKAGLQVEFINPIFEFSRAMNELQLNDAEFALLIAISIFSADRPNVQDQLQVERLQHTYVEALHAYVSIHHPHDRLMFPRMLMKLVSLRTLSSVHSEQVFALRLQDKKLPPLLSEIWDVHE
Oxysterols receptor LXR-beta (Homo sapiens), sequence (P55055 whole entry, looked up, the tested form may be a part): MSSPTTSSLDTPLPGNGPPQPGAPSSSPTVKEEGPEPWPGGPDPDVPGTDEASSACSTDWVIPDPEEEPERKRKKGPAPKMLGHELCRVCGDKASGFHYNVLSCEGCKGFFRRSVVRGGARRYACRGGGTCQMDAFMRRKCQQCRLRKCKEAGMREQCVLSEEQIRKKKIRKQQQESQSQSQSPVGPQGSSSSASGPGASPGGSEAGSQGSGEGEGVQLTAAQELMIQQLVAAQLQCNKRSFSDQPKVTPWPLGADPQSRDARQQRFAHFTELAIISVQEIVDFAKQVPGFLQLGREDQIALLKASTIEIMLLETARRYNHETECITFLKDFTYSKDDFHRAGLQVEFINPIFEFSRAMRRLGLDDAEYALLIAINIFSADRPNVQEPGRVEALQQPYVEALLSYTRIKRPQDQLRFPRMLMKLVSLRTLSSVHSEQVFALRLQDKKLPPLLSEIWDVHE
Nuclear receptor subfamily 1 group I member 2 (Homo sapiens), sequence (O75469 whole entry, looked up, the tested form may be a part): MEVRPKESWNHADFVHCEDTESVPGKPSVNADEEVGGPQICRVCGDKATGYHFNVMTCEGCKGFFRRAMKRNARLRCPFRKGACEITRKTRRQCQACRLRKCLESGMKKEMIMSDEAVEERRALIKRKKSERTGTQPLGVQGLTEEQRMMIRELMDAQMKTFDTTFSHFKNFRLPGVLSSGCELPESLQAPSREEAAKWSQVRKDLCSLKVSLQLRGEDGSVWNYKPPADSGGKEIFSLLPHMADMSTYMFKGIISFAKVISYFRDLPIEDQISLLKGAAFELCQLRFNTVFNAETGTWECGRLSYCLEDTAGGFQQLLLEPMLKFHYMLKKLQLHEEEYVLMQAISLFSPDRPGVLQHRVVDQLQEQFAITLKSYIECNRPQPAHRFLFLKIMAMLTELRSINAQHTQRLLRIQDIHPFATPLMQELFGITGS
Retinoic acid receptor alpha (Homo sapiens), sequence (P10276 whole entry, looked up): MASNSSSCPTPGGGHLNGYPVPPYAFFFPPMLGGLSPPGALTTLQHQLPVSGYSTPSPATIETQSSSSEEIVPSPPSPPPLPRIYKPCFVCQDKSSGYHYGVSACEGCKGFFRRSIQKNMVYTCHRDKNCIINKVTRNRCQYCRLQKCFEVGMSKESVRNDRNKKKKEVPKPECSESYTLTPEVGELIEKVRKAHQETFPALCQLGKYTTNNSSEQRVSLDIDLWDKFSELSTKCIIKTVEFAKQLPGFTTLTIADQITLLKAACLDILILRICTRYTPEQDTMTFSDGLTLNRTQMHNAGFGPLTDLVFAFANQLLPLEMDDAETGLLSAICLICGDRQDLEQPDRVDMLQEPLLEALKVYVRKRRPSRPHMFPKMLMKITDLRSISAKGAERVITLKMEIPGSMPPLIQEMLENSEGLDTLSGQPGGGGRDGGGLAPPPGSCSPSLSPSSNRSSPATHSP
Bile acid receptor (Homo sapiens), sequence (Q96RI1 whole entry, looked up): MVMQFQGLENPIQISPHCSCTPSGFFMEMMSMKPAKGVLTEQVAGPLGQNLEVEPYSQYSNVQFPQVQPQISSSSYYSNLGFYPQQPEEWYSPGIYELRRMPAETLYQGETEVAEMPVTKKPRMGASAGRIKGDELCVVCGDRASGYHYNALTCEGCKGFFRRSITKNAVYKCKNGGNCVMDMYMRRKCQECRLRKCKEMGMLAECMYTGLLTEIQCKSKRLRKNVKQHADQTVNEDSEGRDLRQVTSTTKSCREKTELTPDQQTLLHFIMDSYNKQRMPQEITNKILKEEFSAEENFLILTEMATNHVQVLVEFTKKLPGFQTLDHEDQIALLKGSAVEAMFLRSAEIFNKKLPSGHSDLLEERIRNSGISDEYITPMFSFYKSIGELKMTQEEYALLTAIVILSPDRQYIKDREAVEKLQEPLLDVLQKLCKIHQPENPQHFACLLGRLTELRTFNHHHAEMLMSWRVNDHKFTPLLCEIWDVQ
Cellular tumor antigen p53 (Homo sapiens), sequence (P04637 whole entry, looked up): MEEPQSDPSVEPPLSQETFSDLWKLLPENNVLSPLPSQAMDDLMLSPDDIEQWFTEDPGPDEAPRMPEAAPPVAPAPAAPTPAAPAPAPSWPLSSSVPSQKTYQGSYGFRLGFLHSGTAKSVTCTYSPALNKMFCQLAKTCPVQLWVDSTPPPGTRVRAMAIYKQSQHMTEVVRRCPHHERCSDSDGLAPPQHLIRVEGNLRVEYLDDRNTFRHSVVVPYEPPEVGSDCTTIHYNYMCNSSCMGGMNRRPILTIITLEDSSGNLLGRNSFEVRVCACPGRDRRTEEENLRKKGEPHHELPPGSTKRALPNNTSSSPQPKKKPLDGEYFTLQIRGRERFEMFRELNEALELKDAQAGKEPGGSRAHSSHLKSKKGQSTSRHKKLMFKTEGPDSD
Nuclear receptor subfamily 1 group I member 3 (Homo sapiens), sequence (Q14994 whole entry, looked up, the tested form may be a part): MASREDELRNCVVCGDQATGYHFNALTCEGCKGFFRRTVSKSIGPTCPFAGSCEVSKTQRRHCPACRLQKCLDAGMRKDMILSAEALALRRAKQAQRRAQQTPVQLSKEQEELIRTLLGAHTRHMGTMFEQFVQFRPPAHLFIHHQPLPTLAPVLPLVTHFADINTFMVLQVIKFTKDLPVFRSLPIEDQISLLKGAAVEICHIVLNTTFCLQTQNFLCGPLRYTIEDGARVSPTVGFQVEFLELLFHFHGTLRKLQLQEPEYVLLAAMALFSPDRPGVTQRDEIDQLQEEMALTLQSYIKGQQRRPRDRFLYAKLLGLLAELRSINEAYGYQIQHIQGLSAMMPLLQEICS
human Peroxisome Proliferator-activated Receptor alpha (PPARa), PPARA (gene 5465), sequence (Q07869 whole entry, looked up, the tested form may be a part): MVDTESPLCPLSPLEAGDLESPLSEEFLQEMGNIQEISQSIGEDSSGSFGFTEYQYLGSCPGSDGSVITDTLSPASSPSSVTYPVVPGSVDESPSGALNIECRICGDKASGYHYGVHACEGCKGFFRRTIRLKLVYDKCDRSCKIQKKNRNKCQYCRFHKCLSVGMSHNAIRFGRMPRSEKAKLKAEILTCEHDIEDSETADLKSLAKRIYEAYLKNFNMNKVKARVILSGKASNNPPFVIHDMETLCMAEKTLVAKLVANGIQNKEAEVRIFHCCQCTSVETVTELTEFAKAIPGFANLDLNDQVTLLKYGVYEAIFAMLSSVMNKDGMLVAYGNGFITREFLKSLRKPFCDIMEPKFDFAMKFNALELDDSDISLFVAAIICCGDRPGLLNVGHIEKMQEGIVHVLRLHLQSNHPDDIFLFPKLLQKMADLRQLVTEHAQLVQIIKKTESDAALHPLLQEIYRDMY
human RAR-related Orphan Receptor gamma (RORg), RORC (gene 6097), sequence (P51449 whole entry, looked up, the tested form may be a part): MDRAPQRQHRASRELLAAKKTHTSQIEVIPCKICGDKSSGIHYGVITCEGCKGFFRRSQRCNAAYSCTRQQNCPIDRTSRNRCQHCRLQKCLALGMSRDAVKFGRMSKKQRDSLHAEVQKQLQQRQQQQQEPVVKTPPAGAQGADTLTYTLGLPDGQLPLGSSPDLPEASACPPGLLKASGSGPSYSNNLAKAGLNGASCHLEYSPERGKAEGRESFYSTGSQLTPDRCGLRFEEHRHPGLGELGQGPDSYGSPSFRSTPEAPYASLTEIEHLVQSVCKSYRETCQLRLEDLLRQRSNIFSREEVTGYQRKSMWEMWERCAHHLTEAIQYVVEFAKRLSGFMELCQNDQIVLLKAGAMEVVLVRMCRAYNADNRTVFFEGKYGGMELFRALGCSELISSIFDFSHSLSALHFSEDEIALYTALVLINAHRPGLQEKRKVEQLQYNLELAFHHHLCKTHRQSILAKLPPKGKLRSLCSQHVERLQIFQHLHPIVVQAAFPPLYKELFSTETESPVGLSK
human Vitamin D Receptor (VDR), VDR (gene 7421), sequence (P11473 whole entry, looked up, the tested form may be a part): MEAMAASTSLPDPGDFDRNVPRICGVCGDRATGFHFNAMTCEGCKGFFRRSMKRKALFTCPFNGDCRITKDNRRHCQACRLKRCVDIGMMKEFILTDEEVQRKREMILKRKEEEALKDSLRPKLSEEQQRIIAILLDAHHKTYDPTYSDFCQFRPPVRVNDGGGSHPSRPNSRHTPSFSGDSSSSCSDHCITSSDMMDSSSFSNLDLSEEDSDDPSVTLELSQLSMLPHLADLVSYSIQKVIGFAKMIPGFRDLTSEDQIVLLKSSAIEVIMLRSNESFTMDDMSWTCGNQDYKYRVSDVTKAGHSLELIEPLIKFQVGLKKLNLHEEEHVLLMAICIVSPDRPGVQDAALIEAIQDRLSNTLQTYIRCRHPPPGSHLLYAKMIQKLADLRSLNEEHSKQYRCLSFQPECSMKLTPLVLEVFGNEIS

Take `ClCCCCCCCl`: the result in test [1], in test [2], in [3], in test [4], in test [5] and in test [6] was inactive. Also, the outcome in test [7], in test [8] and in test [9] was inactive.

Consider `CN1C(=O)CCS(=O)(=O)C1c1ccc(Cl)cc1` (stereo unspecified), for which the compound was called inactive in test [1], in [10], in test [11], in test [5], in test [12] and in test [13].

Turning to `Nc1ccccc1C(=O)OCCc1ccccc1`, the outcome in test [1], in test [14], in test [2], in test [3], in test [11] and in test [4] was inactive. The compound was called inactive in test [5], in [6], in test [7], in [16], in test [17] and in test [18]. In addition, in test [19], the result was inactive. The AC50 in [15] is 19.2 µM (active).

For `CC[N+](=O)[O-]`, the result in [1], in test [14], in test [11], in test [4], in [5] and in test [12] was inactive. Moreover, the outcome in test [8], in test [16], in test [17] and in test [18] was inactive.

For the compound `Nc1ccc([N+](=O)[O-])cc1N`, the call in [1], in test [10], in test [2], in test [3], in test [11] and in test [4] was inactive. Besides, the compound was classed as inactive in [12], in test [15], in test [6], in [7], in test [8] and in test [17]. For the same compound, the outcome in [18] and in test [19] was inactive.

Turning to `CC(Cc1ccc(C(C)(C)C)cc1)CN1C[C@@H](C)O[C@@H](C)C1` (stereo partly specified), the compound was classed as inactive in [20], in [14], in test [2], in test [3], in [11] and in test [5]. Besides, the compound was called inactive in test [6], in test [9], in test [16], in test [18], in test [19] and in [13]. For the same compound, the AC50 in [4] was 33.4 µM (active); in test [15], 4.52 µM (active); in test [17] it was 46.1 µM (active).

Turning to `[Cl][Sb]([Cl])[Cl]`, the result in [1], in test [14], in [2], in test [3], in [11] and in test [12] was inactive. Further, the call in test [6], in test [7], in test [9], in test [16], in [18] and in [19] was inactive. The outcome in test [13] was inactive.

Regarding `CCNCC`, the compound was classed as inactive in test [10], in test [3], in [5] and in test [7].

In the case of `Cc1ncc(C[n+]2csc(CCO)c2C)c(N)n1`, the call in test [1], in [10], in [3], in [4], in test [6] and in test [16] was inactive. For the same compound, the result in test [17] and in [18] was inactive.

Turning to `O=c1c2ccccc2c(=O)c2c1cc(Cl)c1[nH]c3c([nH]c12)c(Cl)cc1c(=O)c2ccccc2c(=O)c13`, the outcome in [20], in [14], in test [11], in test [4], in test [5] and in [12] was inactive. The call in test [6], in [7], in [9], in test [17] and in test [19] was inactive.

For `CCCCCCC1CCOC1=O` (stereo unspecified), the compound was classed as inactive in test [1], in test [10], in test [5], in test [15], in test [6] and in test [9].

Consider `O=S(=O)(c1ccccc1)c1ccccc1`, for which the result in [1], in [20], in [10], in test [2], in test [3] and in [8] was inactive. The result in [16], in [18], in test [19] and in test [13] was inactive. The AC50 in test [15] was 10.3 µM (active).
